This is an account of results in PubChem BioAssay AID504452 (The Scripps Research Institute Molecular Screening Center, 2011).

Calls of active or inactive are those of the source. Cut-off read from the data, not from the text of the source: active = activation above about 85%; inactive = the rest.

Chain of Peroxisome proliferator-activated receptor gamma (Homo sapiens) (P37231 whole entry, looked up): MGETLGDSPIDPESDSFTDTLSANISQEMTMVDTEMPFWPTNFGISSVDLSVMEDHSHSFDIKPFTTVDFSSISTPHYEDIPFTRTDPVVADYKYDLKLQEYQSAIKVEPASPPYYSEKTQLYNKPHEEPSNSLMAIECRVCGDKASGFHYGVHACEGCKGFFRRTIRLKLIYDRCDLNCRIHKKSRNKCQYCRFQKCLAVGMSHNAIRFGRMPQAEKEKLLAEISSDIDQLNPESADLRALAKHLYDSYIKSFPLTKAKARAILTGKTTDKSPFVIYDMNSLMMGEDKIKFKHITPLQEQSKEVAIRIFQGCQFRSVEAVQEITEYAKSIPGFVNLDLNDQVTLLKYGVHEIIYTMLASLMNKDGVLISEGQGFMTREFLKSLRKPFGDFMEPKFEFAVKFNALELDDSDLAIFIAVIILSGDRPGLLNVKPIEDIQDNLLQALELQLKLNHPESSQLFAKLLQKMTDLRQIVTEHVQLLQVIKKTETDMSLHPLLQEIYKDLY

This assay concerns the target Peroxisome proliferator-activated receptor gamma (Homo sapiens) (UniProt P37231). Put plainly: partial agonism at human PPARgamma receptor – cell-based, luciferase reporter, luminescence, primary screen (AID 504452).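 Note: Cos-1 cells carrying PPARgamma and a response element luciferase reporter.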 As to conditions: cell-based PPARg luciferase reporter, at 5 µM, stronger effect = higher value; activation (% of full agonist control): measured here: relative to full agonist control.
In the case of `COC(=O)C1=CN(Cc2ccc(C)cc2)C=C(C(=O)OC)C1c1ccc(F)c(F)c1`, the activation (% of partial agonist control) is 80.2% (inactive) and the activation (% of full agonist control) is 36.2%.
For the compound `CCC(=O)Nc1nonc1-c1nc2ccccc2n1Cc1cccc2ccccc12`, the activation (% of partial agonist control) was 55.5% (inactive) and the activation (% of full agonist control) is 25.1%.
`O=C(CN(c1ccc(F)cc1)S(=O)(=O)c1ccccc1)NC1CC2CCC1C2` (centres undefined): the activation (% of partial agonist control) was 53.5% (inactive) and the activation (% of full agonist control) came out at 24.2%.
The corresponding values for `Cc1cc(N2C(=O)C(=O)/C(=C(/O)c3ccc(F)cc3)C2c2ccc(F)cc2)no1` (centres undefined) are 70.3% (inactive) and 31.8%.
The corresponding values for `Cc1cccc(NC(=O)CSc2nc(=O)n(CCN3CCOCC3)c3c2CCCC3)c1C` are 73.2% (inactive) and 33.1%.
With `CCN(CC)S(=O)(=O)c1ccc(N2CCOCC2)c(NC(=O)C(C)Oc2ccc(F)cc2)c1` (centres undefined), the activation (% of full agonist control) was found to be 29.3% and the activation (% of partial agonist control) is 64.8% (inactive).
On to `O=C(CSc1nnc(Cc2cc(=O)[nH]c(=O)[nH]2)n1-c1ccc(Cl)cc1)N1CCc2ccccc21`, for which the activation (% of full agonist control) was 46.6% and the activation (% of partial agonist control) is 103% (active).
